Results taken from publication PMC7862700, “An all-to-all approach to the identification of sequence-specific readers for epigenetic DNA modifications on cytosine”.

Key:
Experiment in all cases: DAPPL (digital affinity profiling via proximity ligation, sequencing); 10 mM Tris-HCl pH 7.5, 50 mM NaCl, 1 mM DTT, 4% glycerol, room temperature, 30 min; GST-TFs on glutathione beads, 16-mer random dsDNA library, 0.1% formaldehyde crosslink after washing; high values mean tight binding
Details in all cases: protein: recombinant; tags: N-terminal GST; dsDNA, one strand shown
ELK1 = biological target: T1, ELK1 (Homo sapiens, UniProt P19419 1-428)
T1 sequence: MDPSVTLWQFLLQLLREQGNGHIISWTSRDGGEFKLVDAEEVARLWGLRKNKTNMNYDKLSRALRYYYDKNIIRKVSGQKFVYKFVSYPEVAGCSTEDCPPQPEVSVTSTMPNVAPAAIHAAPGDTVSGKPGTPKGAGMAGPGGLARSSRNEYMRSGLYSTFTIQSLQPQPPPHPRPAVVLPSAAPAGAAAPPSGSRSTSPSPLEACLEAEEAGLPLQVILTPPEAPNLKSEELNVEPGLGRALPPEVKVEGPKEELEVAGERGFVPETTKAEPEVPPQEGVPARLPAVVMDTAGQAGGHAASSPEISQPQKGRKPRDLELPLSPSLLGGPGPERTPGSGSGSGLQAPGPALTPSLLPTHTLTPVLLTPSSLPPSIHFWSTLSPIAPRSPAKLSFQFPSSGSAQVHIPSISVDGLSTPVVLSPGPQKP
Summary of the method: (§1)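 After expression in yeast as GST fusions, human transcription factors were bound to glutathione beads, DNA-barcoded and mixed with a tag-only sample. The pools were incubated with 200 nmole of a 16-mer random double-stranded DNA library in Tris/NaCl/DTT/glycerol buffer (30 min, room temperature), washed and crosslinked with 0.1% formaldehyde. Proximity ligation with BsaI/T4 ligase ran for 1 h at 37 °C, before PCR amplification and sequencing on an Illumina NextSeq500. Binding signal is a hexamer's read frequency for a factor divided by its frequency for the tag-only sample.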

GABPA = biological target: T2, GABPA (Homo sapiens, UniProt Q06546 1-454)
T2 sequence: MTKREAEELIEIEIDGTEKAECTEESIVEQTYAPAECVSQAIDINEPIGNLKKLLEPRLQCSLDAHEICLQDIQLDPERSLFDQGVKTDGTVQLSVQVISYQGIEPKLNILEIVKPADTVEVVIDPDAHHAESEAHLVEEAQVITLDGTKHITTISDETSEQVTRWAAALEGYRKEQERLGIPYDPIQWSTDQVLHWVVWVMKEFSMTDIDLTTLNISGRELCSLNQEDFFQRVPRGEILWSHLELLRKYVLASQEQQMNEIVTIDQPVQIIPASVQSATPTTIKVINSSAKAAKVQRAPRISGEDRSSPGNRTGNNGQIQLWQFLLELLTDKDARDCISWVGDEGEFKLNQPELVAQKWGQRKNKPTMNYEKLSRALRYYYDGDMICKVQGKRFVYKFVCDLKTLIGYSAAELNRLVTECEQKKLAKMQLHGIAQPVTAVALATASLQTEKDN
Summary of the method: as §1

ERG = biological target: T3, ERG (Homo sapiens, UniProt P11308 1-479)
T3 sequence: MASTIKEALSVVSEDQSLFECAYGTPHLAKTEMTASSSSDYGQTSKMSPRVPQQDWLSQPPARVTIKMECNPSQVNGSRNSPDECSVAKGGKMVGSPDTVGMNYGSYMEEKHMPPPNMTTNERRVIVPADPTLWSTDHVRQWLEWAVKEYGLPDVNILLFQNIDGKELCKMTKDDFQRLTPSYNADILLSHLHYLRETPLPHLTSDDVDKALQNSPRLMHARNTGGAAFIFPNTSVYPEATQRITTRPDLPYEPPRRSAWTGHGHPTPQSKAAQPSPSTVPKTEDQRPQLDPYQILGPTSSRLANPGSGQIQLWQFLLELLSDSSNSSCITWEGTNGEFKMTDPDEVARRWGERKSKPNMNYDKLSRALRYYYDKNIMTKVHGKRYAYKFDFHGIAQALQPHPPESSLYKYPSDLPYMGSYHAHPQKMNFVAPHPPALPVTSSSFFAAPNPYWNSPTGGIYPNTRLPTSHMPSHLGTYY
Summary of the method: as §1

ELF1 = ELF1 (Homo sapiens, UniProt P32519 1-619)
ELF1, sequence (P32519 whole entry): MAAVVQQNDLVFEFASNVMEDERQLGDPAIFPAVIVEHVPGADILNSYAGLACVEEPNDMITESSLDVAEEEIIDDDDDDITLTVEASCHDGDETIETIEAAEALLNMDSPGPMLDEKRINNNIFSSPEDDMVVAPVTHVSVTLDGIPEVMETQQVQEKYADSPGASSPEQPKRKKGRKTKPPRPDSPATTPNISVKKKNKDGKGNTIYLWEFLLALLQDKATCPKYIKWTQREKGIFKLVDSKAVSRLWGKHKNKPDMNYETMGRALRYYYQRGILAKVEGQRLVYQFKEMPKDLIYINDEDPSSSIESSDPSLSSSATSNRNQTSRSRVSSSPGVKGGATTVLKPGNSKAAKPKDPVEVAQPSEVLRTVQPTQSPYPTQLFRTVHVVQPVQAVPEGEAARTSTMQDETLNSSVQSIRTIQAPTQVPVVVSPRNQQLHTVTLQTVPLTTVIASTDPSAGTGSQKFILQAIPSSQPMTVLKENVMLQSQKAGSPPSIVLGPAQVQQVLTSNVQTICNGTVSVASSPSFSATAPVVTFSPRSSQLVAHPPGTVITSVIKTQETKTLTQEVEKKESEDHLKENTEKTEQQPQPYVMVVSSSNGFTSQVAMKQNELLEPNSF
Summary of the method: as §1

EHF = biological target: T4, EHF (Homo sapiens, UniProt Q9NZC4 1-300)
T4 sequence: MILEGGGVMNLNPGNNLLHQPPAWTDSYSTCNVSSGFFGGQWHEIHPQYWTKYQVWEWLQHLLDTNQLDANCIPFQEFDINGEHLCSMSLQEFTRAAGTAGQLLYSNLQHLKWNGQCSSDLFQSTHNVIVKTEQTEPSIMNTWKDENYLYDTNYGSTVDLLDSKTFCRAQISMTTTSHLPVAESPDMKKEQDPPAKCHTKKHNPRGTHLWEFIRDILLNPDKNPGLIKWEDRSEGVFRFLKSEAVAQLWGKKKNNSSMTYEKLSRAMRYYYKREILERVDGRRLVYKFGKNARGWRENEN
Summary of the method: as §1

SPIB = SPIB (Homo sapiens, UniProt Q01892 1-262)
SPIB, sequence (Q01892 whole entry): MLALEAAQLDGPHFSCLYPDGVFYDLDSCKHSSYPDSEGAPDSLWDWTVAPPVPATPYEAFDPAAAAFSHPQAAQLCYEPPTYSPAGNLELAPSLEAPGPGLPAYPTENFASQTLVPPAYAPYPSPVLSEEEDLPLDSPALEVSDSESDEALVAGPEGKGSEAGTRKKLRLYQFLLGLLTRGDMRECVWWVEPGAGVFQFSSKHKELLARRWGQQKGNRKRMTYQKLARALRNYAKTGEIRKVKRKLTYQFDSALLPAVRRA
Summary of the method: as §1

ELK3 = biological target: T5, ELK3 (Homo sapiens, UniProt P41970 1-407)
T5 sequence: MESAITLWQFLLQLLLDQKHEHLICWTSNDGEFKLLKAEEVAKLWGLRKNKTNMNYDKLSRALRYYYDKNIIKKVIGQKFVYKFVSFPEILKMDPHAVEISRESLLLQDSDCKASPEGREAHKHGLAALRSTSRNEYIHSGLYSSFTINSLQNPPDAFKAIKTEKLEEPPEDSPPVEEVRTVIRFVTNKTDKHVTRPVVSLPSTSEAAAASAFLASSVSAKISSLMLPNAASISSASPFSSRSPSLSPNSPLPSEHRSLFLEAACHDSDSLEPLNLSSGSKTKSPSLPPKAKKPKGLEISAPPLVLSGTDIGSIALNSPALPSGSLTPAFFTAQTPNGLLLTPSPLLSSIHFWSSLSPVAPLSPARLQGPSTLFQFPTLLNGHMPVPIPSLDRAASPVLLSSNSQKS
Summary of the method: as §1

ETV5 = ETV5 (Homo sapiens, UniProt P41161 1-510)
ETV5, sequence (P41161 whole entry): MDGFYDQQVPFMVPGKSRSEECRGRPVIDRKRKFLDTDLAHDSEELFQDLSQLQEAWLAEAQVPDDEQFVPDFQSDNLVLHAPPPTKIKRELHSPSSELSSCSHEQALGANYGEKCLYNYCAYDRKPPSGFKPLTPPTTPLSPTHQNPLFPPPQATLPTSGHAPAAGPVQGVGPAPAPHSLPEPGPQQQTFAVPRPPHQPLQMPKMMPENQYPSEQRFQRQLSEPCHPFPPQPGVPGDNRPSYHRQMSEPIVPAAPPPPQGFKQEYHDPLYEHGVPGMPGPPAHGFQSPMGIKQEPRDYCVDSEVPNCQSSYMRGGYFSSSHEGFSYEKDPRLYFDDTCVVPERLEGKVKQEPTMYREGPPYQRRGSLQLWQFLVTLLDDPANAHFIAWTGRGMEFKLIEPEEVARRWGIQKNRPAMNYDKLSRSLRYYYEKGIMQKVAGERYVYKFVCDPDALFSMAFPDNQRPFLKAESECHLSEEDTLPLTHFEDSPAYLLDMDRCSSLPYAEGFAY
Summary of the method: as §1

SPIC = biological target: T6, SPIC (Homo sapiens, UniProt Q8N5J4 1-248)
T6 sequence: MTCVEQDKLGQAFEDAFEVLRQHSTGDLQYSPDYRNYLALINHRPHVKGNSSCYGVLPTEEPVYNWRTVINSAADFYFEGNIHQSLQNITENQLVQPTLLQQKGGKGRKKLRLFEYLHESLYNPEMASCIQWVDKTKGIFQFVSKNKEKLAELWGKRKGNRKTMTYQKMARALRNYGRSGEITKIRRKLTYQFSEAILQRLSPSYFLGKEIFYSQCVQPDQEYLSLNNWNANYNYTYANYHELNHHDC
Summary of the method: as §1

ELF4 = ELF4 (Homo sapiens, UniProt Q99607 1-663)
ELF4, sequence (Q99607 whole entry): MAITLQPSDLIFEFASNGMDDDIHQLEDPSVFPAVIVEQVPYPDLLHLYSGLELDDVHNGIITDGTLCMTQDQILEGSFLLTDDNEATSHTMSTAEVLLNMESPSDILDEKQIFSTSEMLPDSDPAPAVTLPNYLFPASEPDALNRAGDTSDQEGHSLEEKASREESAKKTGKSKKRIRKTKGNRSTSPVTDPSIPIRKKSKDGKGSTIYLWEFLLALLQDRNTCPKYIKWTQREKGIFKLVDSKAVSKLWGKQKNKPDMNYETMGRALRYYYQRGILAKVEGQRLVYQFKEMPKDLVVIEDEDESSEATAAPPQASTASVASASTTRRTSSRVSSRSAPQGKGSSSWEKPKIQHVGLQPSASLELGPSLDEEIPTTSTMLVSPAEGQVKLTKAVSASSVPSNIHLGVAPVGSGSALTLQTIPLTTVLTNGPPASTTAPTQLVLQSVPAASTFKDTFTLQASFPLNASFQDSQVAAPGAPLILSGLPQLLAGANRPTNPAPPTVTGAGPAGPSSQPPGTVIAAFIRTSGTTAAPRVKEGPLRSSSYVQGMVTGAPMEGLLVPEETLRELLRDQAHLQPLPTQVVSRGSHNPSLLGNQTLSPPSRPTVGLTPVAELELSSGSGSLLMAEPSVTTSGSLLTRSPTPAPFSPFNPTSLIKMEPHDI
Summary of the method: as §1

ELK4 = biological target: T7, ELK4 (Homo sapiens, UniProt P28324-2 1-405)
T7 sequence: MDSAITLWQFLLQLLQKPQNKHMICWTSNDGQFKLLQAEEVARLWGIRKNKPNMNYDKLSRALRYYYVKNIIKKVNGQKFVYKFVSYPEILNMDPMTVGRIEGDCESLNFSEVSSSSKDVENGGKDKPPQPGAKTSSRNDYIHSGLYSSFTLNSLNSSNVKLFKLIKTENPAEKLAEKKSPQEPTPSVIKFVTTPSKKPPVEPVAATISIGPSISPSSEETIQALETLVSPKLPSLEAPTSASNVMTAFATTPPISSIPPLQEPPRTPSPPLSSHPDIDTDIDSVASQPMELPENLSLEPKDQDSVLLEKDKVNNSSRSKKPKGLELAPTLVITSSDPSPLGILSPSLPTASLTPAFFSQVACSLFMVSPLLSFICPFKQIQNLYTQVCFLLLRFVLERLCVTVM
Summary of the method: as §1

ELF3 = biological target: T8, ELF3 (Homo sapiens, UniProt P78545 1-371)
T8 sequence: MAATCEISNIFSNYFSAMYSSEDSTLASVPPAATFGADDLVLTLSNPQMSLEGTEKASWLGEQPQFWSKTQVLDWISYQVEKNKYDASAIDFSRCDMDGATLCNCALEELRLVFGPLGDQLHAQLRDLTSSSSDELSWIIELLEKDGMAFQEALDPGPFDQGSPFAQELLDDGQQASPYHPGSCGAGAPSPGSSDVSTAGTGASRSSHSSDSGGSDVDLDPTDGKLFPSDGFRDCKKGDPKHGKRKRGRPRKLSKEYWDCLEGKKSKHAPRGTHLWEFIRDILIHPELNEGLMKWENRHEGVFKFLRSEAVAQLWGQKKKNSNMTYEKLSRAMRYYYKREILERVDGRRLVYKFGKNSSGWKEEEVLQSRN
Summary of the method: as §1

ETV1 = ETV1 (Homo sapiens, UniProt P50549 1-477)
ETV1, sequence (P50549 whole entry): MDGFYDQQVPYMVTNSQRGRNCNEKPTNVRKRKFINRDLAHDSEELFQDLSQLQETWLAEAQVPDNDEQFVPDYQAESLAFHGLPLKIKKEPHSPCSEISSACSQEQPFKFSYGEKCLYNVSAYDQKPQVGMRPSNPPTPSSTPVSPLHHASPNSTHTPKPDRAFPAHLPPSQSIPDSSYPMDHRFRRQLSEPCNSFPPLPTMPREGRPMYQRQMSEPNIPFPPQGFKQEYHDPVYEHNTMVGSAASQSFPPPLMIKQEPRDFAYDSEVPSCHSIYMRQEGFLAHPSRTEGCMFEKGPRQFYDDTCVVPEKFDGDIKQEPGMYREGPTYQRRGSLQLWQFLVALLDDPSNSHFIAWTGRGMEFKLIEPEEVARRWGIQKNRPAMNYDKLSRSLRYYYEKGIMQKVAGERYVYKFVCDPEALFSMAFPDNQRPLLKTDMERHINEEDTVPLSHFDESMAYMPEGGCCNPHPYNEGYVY
Summary of the method: as §1

ERF = biological target: T9, ERF (Homo sapiens, UniProt P50548 1-548)
T9 sequence: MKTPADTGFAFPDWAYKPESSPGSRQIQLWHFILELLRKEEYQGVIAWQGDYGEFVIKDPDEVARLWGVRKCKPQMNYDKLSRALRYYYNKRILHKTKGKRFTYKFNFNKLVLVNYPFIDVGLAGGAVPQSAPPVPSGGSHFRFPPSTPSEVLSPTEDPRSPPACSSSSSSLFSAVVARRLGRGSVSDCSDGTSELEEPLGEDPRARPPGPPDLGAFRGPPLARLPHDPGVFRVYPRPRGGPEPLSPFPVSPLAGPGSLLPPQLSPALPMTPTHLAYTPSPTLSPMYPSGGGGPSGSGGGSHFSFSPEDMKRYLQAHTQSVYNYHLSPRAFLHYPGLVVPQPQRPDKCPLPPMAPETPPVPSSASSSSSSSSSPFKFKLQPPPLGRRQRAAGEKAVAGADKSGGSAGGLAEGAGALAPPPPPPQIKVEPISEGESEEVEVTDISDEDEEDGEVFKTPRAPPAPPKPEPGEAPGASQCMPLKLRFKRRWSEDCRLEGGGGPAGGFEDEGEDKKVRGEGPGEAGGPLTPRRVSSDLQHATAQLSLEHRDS
Summary of the method: as §1

ETV3L = biological target: T10, ETV3L (Homo sapiens, UniProt Q6ZN32 1-361)
T10 sequence: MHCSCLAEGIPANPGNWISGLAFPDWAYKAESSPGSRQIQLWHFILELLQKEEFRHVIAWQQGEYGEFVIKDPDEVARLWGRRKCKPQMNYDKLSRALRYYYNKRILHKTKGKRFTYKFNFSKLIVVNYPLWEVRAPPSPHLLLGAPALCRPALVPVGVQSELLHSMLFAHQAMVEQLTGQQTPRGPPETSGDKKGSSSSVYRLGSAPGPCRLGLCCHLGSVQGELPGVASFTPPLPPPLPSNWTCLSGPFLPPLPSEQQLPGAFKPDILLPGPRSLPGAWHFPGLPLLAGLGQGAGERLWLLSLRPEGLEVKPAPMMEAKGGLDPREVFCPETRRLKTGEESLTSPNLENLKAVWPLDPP
Summary of the method: as §1

ETS2 = biological target: T11, ETS2 (Homo sapiens, UniProt P15036 1-469)
T11 sequence: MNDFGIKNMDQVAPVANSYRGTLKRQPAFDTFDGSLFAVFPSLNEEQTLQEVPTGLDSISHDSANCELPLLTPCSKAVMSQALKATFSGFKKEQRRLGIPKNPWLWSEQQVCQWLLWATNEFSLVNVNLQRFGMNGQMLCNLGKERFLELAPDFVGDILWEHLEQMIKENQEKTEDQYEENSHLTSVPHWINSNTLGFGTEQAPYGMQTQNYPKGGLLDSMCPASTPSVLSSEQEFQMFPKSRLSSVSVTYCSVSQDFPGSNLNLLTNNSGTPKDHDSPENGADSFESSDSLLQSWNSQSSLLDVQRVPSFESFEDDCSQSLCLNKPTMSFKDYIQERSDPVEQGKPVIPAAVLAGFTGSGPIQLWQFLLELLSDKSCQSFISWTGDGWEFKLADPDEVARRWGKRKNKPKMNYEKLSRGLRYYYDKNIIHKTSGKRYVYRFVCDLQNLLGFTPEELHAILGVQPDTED
Summary of the method: as §1

SPDEF = biological target: T12, SPDEF (Homo sapiens, UniProt O95238 1-335)
T12 sequence: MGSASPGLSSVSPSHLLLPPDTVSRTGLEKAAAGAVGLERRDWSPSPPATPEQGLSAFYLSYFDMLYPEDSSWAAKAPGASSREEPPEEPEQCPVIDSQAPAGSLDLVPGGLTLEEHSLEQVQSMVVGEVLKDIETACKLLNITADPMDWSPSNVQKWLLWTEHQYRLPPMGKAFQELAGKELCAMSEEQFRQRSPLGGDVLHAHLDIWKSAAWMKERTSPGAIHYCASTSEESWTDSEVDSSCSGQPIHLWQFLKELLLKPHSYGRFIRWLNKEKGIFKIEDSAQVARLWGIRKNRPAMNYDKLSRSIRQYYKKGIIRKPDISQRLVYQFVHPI
Summary of the method: as §1

ETV3 = biological target: T13, ETV3 (Homo sapiens, UniProt P41162-2 1-143)
T13 sequence: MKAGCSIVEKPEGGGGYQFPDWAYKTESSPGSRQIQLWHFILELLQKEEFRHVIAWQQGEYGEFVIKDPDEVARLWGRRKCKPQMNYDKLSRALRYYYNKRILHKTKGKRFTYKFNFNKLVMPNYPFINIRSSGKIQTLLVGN
Summary of the method: as §1

ETV6 = ETV6 (Homo sapiens, UniProt P41212 1-452)
ETV6, sequence (P41212 whole entry): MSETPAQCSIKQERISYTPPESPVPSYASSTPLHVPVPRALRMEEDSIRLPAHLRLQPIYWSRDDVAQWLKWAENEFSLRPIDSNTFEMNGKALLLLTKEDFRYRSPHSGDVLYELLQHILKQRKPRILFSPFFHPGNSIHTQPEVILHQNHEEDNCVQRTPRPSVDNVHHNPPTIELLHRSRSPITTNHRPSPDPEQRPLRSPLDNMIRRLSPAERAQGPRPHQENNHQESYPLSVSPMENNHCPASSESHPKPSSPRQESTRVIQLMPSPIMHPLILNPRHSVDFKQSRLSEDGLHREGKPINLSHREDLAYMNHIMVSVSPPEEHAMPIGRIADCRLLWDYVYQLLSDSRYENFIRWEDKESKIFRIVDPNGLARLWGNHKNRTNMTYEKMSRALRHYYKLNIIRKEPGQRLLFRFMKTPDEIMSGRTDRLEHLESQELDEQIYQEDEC
Summary of the method: as §1

CAGCCC
binding signal (ELK1): 1.16 fold enrichment (6-mer frequency, TF over GST control) | binding signal (GABPA): 1.06 fold enrichment (6-mer frequency, TF over GST control) | binding signal (ERG): 1.18 fold enrichment (6-mer frequency, TF over GST control) | binding signal (ELF1): 1.09 fold enrichment (6-mer frequency, TF over GST control) | binding signal (EHF): 1.16 fold enrichment (6-mer frequency, TF over GST control) | binding signal (SPIB): 1.09 fold enrichment (6-mer frequency, TF over GST control) | binding signal (ELK3): 1.11 fold enrichment (6-mer frequency, TF over GST control) | binding signal (ETV5): 1.07 fold enrichment (6-mer frequency, TF over GST control) | binding signal (SPIC): 1.13 fold enrichment (6-mer frequency, TF over GST control) | binding signal (ELF4): 1.06 fold enrichment (6-mer frequency, TF over GST control) | binding signal (ELK4): 1.19 fold enrichment (6-mer frequency, TF over GST control) | binding signal (ELF3): 1.35 fold enrichment (6-mer frequency, TF over GST control) | binding signal (ETV1): 1.01 fold enrichment (6-mer frequency, TF over GST control) | binding signal (ERF): 1.08 fold enrichment (6-mer frequency, TF over GST control) | binding signal (ETV3L): 1.07 fold enrichment (6-mer frequency, TF over GST control) | binding signal (ETS2): 1.13 fold enrichment (6-mer frequency, TF over GST control) | binding signal (SPDEF): 1.02 fold enrichment (6-mer frequency, TF over GST control) | binding signal (ETV3): 1.05 fold enrichment (6-mer frequency, TF over GST control) | binding signal (ETV6): 1.12 fold enrichment (6-mer frequency, TF over GST control)
